IDH1 R132H inh: qHTS for Inhibitors of mutant isocitrate dehydrogenase 1 (IDH1): qHTS; IDH1-R132H enzyme, NADPH consumption, diaphorase/resazurin fluorescence; Potency, µM (series often up to 76.6 µM), inactives show at the top dose activity change, negative = inhibition, hits mostly inhibitors; 390,000 tested, 0.093% active; further: potency means the concentration at half of the fitted maximal effect; on the % scale 0 is the no-effect control and ±100 the full control effect; nearly all actives have a fitted effect of over 65% in size
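IDH1-R132H (0.5 ug/mL dispensed) in pH 7.5 Tris buffer was preincubated 30 min with compound, then given a substrate mix of 0.016 mM NADPH and 2 mM alpha-KG for 80 min at room temperature; remaining NADPH was read by diaphorase/resazurin fluorescence.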
PINK1 modulator: A Quantitative High throughput Screen to Identify Chemical Modulators of PINK1 Expression; PINK1 immunofluorescence, high-content cytometry, 24 h; Potency, µM (doses to about 76.6 µM), inactives show at the highest dose activation (PINK1 increase), actives largely listed as activators; 410,000 tested, 0.2% active; active means well fitted activation curve with a large enough effect; inconclusive means small, poorly fitted or top-dose-only effect; cell line not stated here; further: potency means the concentration at half of the fitted maximal effect; % of control where 0% means no effect; nearly all actives have a fitted effect of over 65% in size
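Cells are seeded, rested 12 hours, then given compound at five concentrations or DMSO for 24 hours. After fixation, blocking and antibody staining, PINK1 amount and mitochondrial localization are scored; CCCP serves as control.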
PTHR1 agonist: qHTS for PTHR1 Agonists: Primary Screen; Parathyroid hormone/parathyroid hormone-related peptide receptor (Homo sapiens), Q03431; HEK293 GP2 PTHR1 cells, GloSensor cAMP luminescence, 1 h; Potency, µM (top dose mostly 115 µM), without a hit: at the highest dose activation, most hits filed as activators; 410,000 tested, 0.075% active; further: potency means the concentration at half of the fitted maximal effect; nearly all actives have a fitted effect of over 55% in size
Target sequence (Q03431 whole entry, looked up): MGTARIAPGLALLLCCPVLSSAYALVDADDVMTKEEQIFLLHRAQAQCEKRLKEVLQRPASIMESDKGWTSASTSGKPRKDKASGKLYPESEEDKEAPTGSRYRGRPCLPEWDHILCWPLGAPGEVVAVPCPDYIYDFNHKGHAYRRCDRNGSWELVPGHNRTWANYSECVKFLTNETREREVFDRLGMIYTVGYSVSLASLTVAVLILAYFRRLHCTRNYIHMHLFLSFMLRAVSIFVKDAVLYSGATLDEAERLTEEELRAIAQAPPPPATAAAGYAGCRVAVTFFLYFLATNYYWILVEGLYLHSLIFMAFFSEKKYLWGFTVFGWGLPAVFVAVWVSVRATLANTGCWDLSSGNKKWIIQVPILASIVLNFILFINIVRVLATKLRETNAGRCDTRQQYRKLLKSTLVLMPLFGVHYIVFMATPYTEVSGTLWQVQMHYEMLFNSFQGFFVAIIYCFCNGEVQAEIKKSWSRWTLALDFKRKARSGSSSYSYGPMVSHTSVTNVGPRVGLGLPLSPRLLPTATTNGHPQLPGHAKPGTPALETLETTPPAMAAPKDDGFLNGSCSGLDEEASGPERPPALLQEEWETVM
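HEK-293-derived GP2 cells expressing PTHR1 and a GloSensor cAMP reporter, 3,000/well, plated overnight, given luciferin plus IBMX (each 0.5 mM as added) for 1 h at 37 °C, then compound for 1 h at 37 °C. Luminescence was read after 15 min at room temperature.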
Vif-APOBEC3F blk: qHTS for Inhibitors of Vif-A3F Interactions: qHTS; HeLa A3F-eYFP + Vif (tagged APOBEC3F with the HIV-1 protein that degrades it), YFP fluorescence increase; Potency, µM (series often up to 46.1 µM), inactives show at the highest dose activity, negative = active; 390,000 tested, 0.2% active; AID 602313, 2012; further: potency means the concentration at half of the fitted maximal effect; % of control where 0% means no effect; nearly all actives have a fitted effect of over 65% in size
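HeLa cells stably expressing A3F-eYFP plus Vif, plated and incubated overnight at 37 deg C, then exposed to compounds overnight at 37 deg C. Blocked degradation read as raised yellow fluorescence (Ex 488/Em 500-530).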
Vif-APOBEC3G blk: qHTS for Inhibitors of Vif-A3G Interactions: qHTS; DNA dC->dU-editing enzyme APOBEC-3G (Homo sapiens), Q9HC16; HeLa A3G-eYFP + Vif (tagged APOBEC3G with the HIV-1 protein that degrades it), YFP fluorescence, overnight; Potency, µM (highest dose often 46.1 µM), inactives show at the highest dose activity, negative = active, usual class: inhibitors; 410,000 tested, 0.076% active; AID 602310, 2012; further: potency means the concentration at half of the fitted maximal effect; on the % scale 0 is the no-effect control and ±100 the full control effect; nearly all actives have a fitted effect of over 60% in size
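HeLa cells stably expressing Vif and C-terminally eYFP-tagged A3G, seeded overnight at 37 deg C, then exposed to compound by pintool overnight at 37 deg C. Rise in yellow fluorescence (Ex 488/Em 500-530, Acumen) marks blocked Vif-driven A3G degradation.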
LDHA block: qHTS assay for inhibitors of human lactate dehydrogenase; activity change, % (values are at about 110 or 230 µM); L-lactate dehydrogenase A chain (Homo sapiens), P00338; purified LDHA, NADH/diaphorase-resazurin fluorescence; stronger effect = lower value; 480,000 tested, 0.15% active; in the data active means activity change below about -30%; inconclusive means mostly about -25% to -30%;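 further: plate controls were DMSO wells for no effect and wells without enzyme for full effect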
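Resorufin fluorescence (ex540/em590), read at 0 and 20 min after diaphorase/resazurin addition, reports the NADH left after a 5 min room-temperature reaction of 2 nM human LDH5 with 0.06 mM NADH and 0.2 mM pyruvate.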
* = called active by the depositor; i = inactive; ? = inconclusive; / = no result given; ! = a repeat was not active; [ ] = another dose, or the depositor's remark. Sampled rows, rich in hits. Any-hit rate of the full collection: about 0.59%. Unless noted, the call rests on the fitted dose curve; in most records, active means well fitted curve in the direction sought with a large enough effect; inconclusive means small, poorly fitted or top-dose-only effect, or another doubt; inactive means no such curve, though single readings can be large; an effect the other way counts as inactive or inconclusive.

SMILES | IDH1 R132H inh | PINK1 modulator | PTHR1 agonist | Vif-APOBEC3F blk | Vif-APOBEC3G blk | LDHA block
CN1CCC(N(C)CC(=O)Nc2ccc3c(c2)OC(F)(F)O3)CC1 | -1.4% | 0.5% | i | -15.8% | -0.2% | -33.9*
O=C(c1ccc(Br)s1)N(Cc1cccc(Br)c1)C1CC1 | / | / | / | / | / | -0.5
COC(=O)c1cc(C)nc(Nc2nc(C(N)Cc3ccc(F)cc3)cs2)n1 (stereo not drawn) | / | 2.7% | -10.8% | / | 0.8% | -7.6
CC(C)c1ccc(NC(=S)Nc2ccc(OC(F)(F)F)cc2)cc1 | 0.3% | -0.5% | -40.8% | 17.7% | -3.9% | 1.7
CN1OC[C@@H]2CN(Cc3cc(Cl)cc(Cl)c3)[C@H](c3cccc(-c4ccc(C#N)cc4)c3)C[C@@H]21 | -15.4% | 1.0% | -5.1% | -10.8% | -1.2% | -30.8*
CC(C)(C)Cc1c(-c2ccc(F)cc2)nc2ccc(Br)cn12 | 8.2% | 35.5µM* | -61.3% | ? | -1.0% | -2.0
Cc1ccccc1OCC(=O)N/N=C/c1ccc([N+](=O)[O-])o1 | 8.2% | ? | -30.1% | 5.7% | -10.1% | 2.3
COc1ccc(CN2CCN(Cc3c[nH]c4ccccc34)CC2)cc1OC | 6.6% | 0.2% | 14.4% | -10.7% | -0.4% | -31.5*
COc1cc(/C=C2\SC(=Nc3ccccc3)NC2=O)cc(Cl)c1O | 0.0% | 7.2% | -11.1% | ? | ? | 9.4
Cc1cccc(C)c1NC(=O)Cn1c(=O)n(Cc2ccc(C(=O)NCc3ccco3)cc2)c(=O)c2sccc21 | / | -1.1% | -0.2% | / | / | -15.0
O=C(NC1CCCC1)c1cc(-c2cccs2)on1 | 1.8% | 5.2%[38.3 µM] | -19.7%[57.5 µM] | -7.0% | 2.4% | -38.7*!
C=C(C)c1ccc(C(C)(C)NC(=O)N(Cc2ccccc2)Cc2ccco2)cc1 | 7.3% | 11.2µM* | i | -2.1% | -4.0% | -8.3
CCOc1ccc2nc(NS(=O)(=O)c3cccs3)sc2c1 | 0.5% | -1.2% | 10.4% | 7.7% | -1.0% | -2.6
CCc1nc(C)ccc1OCC(=O)O | 0.5% | 4.4% | -15.4% | -0.7% | 0.9% | -7.4
CC(C)(C)OC(=O)NCCNC(=O)c1cc2ccccc2[nH]1 | / | / | / | / | / | 2.7
CCNC(=O)COc1ccc(-c2noc(-c3ccccc3)n2)cc1OC | / | / | / | / | / | 0.0
CCOC(=O)c1cc(-c2ccccc2)sc1NC(=S)Nc1cc(C)ccn1 | -0.7% | ? | i | 8.91µM* | 1.1% | -3.1
CCCN(CCC)c1nc(-c2ccccn2)nc2ccccc12 | 4.3% | ? | -17.9% | -4.5% | 5.0% | 2.6
O=C(NCCC(=O)N1CCN(c2ncccn2)CC1)c1ccc(Br)cc1 | / | / | / | / | / | -31.6*
COCCN1C=C(C(=O)OC)C(c2cc3c(cc2Br)OCO3)C(C(=O)OC)=C1 | 2.4% | 3.98µM* | i | -0.3% | 2.7% | 1.2
COc1cc(CN2CCN(Cc3ccc(SC)cc3)CC2)cc(OC)c1O | 10.6% | -2.8% | -10.3% | -12.3% | -5.3% | 0.9
CCC1(C)Cc2nc3sc4c(=O)n(CC(=O)NCc5ccccc5)cnc4c3cc2CO1 (stereo not drawn) | / | / | / | / | / | 2.7
CCC1(C)CC2(CCCN(CCC(O)(c3ccccc3)c3ccccc3)C2)CCO1 (stereo not drawn) | 9.3% | 44.7µM* | i | -2.5% | -2.0% | -2.7
COc1ccc(-c2cc(CCCC(=O)NCCc3ccccc3)no2)cc1 | -2.9% | -0.2% | i | -5.0% | 0.0% | -13.6
CCN(CC)c1ccc2nc3ccc(N)cc3[n+](-c3ccccc3)c2c1 | -3.1% | 10µM* | -42.9% | 2.0% | 6.8% | 22.0
SMILES | IDH1 R132H inh | PINK1 modulator | PTHR1 agonist | Vif-APOBEC3F blk | Vif-APOBEC3G blk | LDHA block
CC1CCCN(c2nc(-c3cccnc3)nc3scc(-c4ccccc4)c23)C1 (stereo not drawn) | -7.8% | 28.2µM* | -39.2% | -8.6% | -5.1% | 3.7
CC(C)OC(=O)/C(C#N)=C/c1c[nH]c2ccccc12 | 7.4% | 10.0% | -2.5% | -6.6% | 2.7% | -32.5*!
N#CC(=Cc1ccccn1)c1nc(-c2ccc(Cl)cc2)cs1 | 6.4% | 10.2% | -20.0% | ? | 5.62µM* | -3.2
C[C@@H]1O[C@@H](O[C@@H]2C(=O)c3c(O)cc(O)cc3O[C@H]2c2ccc(O)c(O)c2)[C@H](O)[C@H](O)[C@H]1O | 9.9% | 0.6% | i | 0.5% | 11.2µM* | 4.5
O=C1CSc2ccc(C(=O)Nc3cccc4cccnc34)cc2N1 | / | / | / | / | / | 20.5
CC(C)C(=O)N1c2ccccc2NC2=C(C(=O)CC(C)(C)C2)C1c1ccccc1 (stereo not drawn) | / | / | / | / | / | -1.9
CCN(C(=O)Cn1c(=O)n(CCC(=O)Nc2ccc(F)cc2)c(=O)c2sccc21)c1ccccc1 | / | / | / | / | / | -7.1
COCc1nn2c(c1-c1ccccc1)NC(=O)CC2C(=O)Nc1ccccc1OC (stereo not drawn) | / | / | / | / | / | -7.1
CCN(C(=O)CN1CCN(C)CC1)c1cccc2ccccc12 | 1.2% | 1.9% | -39.0%[57.5 µM] | 1.0% | -4.5% | -36.0*
O=C(N/N=C/c1ccccc1)c1c(O)c2ccccc2[nH]c1=O | 3.4% | 8.91µM* | -34.7% | -11.7% | 2.6% | 2.1
N#CC(=Cc1ccnc2ccccc12)c1ccccc1 | 10.8% | 4.1% | -53.0% | -0.3% | -8.4% | 0.9
COc1cc(C(=O)OCC(=O)Nc2ccc(N3CCOCC3)cc2)ccc1OCC(C)C | -5.8% | 7.2% | i | ? | 7.94µM* | -1.3
O=[N+]([O-])c1ccc(C(O)C[n+]2ccccc2)cc1 (stereo not drawn) | -2.2% | 0.6% | ? | 2.7% | 6.6% | -30.1*
N#C/C(=C\Nc1ccc2cn[nH]c2c1)c1nc(-c2ccc(Cl)cc2)cs1 | 4.8% | 5.6% | -35.0% | 22.4µM* | -21.5% | 2.0
O=C(c1ccccc1)N1CCC(c2nc(-c3ccc(S(=O)(=O)N4CCOCC4)cc3)no2)CC1 | 10.7% | 1.0% | -38.3%[57.5 µM] | -12.2% | -0.4% | -6.6
CC(SC(C)c1c(F)cccc1F)C(=O)NC(N)=O (stereo not drawn) | / | / | / | / | / | 2.3
Cc1ccc(NC(=O)CN(C)Cc2cc(=O)oc3c(C)c(O)ccc23)cc1 | / | / | / | / | / | 10.7
COc1ccc(CN2CCN(Cc3ccccc3F)CC2)c(OC)c1 | -0.8% | -0.4% | i | -13.4% | 1.9% | -22.7
CCc1ccccc1NC(=O)CSC1=C(C#N)C2(CCC(C(C)(C)C)CC2)C(C#N)C(=O)N1 (stereo not drawn) | / | / | / | / | / | -2.6
O=c1[nH]c2ccc([N+](=O)[O-])cc2nc1/C=C(\O)c1ccccc1 | -1.4% | 28.2µM* | i | ? | -3.9% | -1.6
COc1cc(/C=C2/SC(=Nc3ccc(O)cc3)NC2=O)ccc1O | 11.7% | 1.4% | -7.8% | 25.1µM* | ? | -3.9
CCOC(=O)c1[nH]c(C=O)c(C(C)=O)c1C | / | / | / | / | / | 7.5
O=C(Cc1c[nH]c2ccccc12)Nc1nc2ccc(Cl)cc2s1 | / | / | / | / | / | 5.2
